# Measured values from PubChem BioAssay (NCATS).
# Records with an inconclusive call do not appear. A call without a number means that no potency is given here. Calls of active or inactive are those of the source. Calls come from the whole dose curve; as a rule, active = well fitted cell-killing curve with a large enough effect; inconclusive = small, poorly fitted or top-dose-only effect, or effect the other way; inactive = no such curve, though single readings can be large or run the other way.
# Experiments:
# [1] = Quantitative High-Throughput drug screen in 47 multiple myeloma cell lines against the NCATS MIPE library collection: RPMI8226_ATCC cell viability assay (AID 1919871); note: nearly all actives have a fitted effect of over 30% in size
# Summary of the method: (§1)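 Myeloma cells (500/well) treated with MIPE 4.0 compounds for 48 h at 37 °C, 5% CO2. Viability read as ATP via CellTiter-Glo luminescence after 5 min at RT; DMSO-only wells = 100%, media-only = 0% viability.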
# [2] = Quantitative High-Throughput drug screen in 47 multiple myeloma cell lines against the NCATS MIPE library collection: OPM2_DSMZ cell viability assay (AID 1919872); note: nearly all actives have a fitted effect of over 30% in size
# Summary of the method: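 Myeloma cell lines, 500 cells per well, exposed to MIPE 4.0 library compounds for 48 h at 37C, 5% CO2. Viability from ATP by CellTiter-Glo luminescence; normalised to DMSO (100%) and media-only (0%) wells.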
# [3] = Quantitative High-Throughput drug screen in 47 multiple myeloma cell lines against the NCATS MIPE library collection: KMS11_JCRBsus cell viability assay (AID 1919873); note: nearly all actives have a fitted effect of over 50% in size
# Summary of the method: as §1
# [4] = Quantitative High-Throughput drug screen in 47 multiple myeloma cell lines against the NCATS MIPE library collection: KMS28BM_JCRB cell viability assay (AID 1919874); note: nearly all actives have a fitted effect of over 35% in size
# Summary of the method: as §1
# [5] = Quantitative High-Throughput drug screen in 47 multiple myeloma cell lines against the NCATS MIPE library collection: PCM6_Riken cell viability assay (AID 1919870); note: nearly all actives have a fitted effect of over 30% in size
# Summary of the method: as §1
# Potency is the fitted concentration of half-maximal effect.
smiles,measurement,setting,value
CCN(CC)CCCC(C)Nc1nc(C)cc(Nc2ccc3nc(C)cc(N)c3c2)n1 (stereo unspecified),Potency,[1],inactive
same,Potency,[2],inactive
same,Potency,[3],inactive
same,Potency,[4],inactive
C[C@H](NC(=O)Cc1cc(F)cc(F)c1)C(=O)N[C@@H]1C(=O)N(C)c2ccccc2-c2ccccc21,Potency,[5],5.26 µM (active)
same,Potency,[3],inactive
NCCc1ccc(O)c(O)c1,Potency,[1],18.7 µM (active)
same,Potency,[2],13.2 µM (active)
same,Potency,[3],9.35 µM (active)
same,Potency,[4],inactive
N[C@@H]1CONC1=O,Potency,[1],inactive
same,Potency,[2],inactive
same,Potency,[3],inactive
same,Potency,[4],inactive
Cc1cc(C=c2sc3nc4ccccc4n3c2=O)c(C)n1-c1ccccc1,Potency,[5],inactive
same,Potency,[3],inactive
same,Potency,[4],inactive
N#Cc1ccc(C(c2ccc(C#N)cc2)n2cncn2)cc1,Potency,[1],5.9 µM (active)
same,Potency,[2],9.35 µM (active)
COc1ccc(-c2c(-c3ccc(O)cc3O)n[nH]c2C)cc1,Potency,[1],inactive
same,Potency,[2],inactive
same,Potency,[3],48.1 µM (active)
S=C(NCc1ccc2c(c1)OCO2)N1CCN(c2ncnc3c2oc2ccccc23)CC1,Potency,[5],4.81 µM (active)
same,Potency,[3],1.52 µM (active)
same,Potency,[4],1.36 µM (active)
Cc1c(CCOc2ccc(C(=O)O)cc2)c2cc(Cl)ccc2n1C(c1ccccc1)c1ccccc1,Potency,[5],inactive
same,Potency,[3],inactive
CCOC(=O)N1CCC(=C2c3ccc(Cl)cc3CCc3cccnc32)CC1,Potency,[5],inactive
same,Potency,[3],20.9 µM (active)
same,Potency,[4],23.5 µM (active)
Cc1ccc(N(CC2=NCCN2)c2cccc(O)c2)cc1,Potency,[5],inactive
same,Potency,[3],18.7 µM (active)
Oc1ccc(C2CNCCc3c2cc(O)c(O)c3Cl)cc1 (stereo unspecified),Potency,[1],inactive
same,Potency,[2],inactive
same,Potency,[3],inactive
same,Potency,[4],inactive
Cc1ccccc1C(OCCN(C)C)c1ccccc1 (stereo unspecified),Potency,[1],inactive
same,Potency,[2],inactive
same,Potency,[3],inactive
CNCc1ccc(-c2[nH]c3cc(F)cc4c3c2CCNC4=O)cc1,Potency,[1],inactive
same,Potency,[2],inactive
O=C(C1CC1)N1CC[C@@H](Cn2c(-c3ccc(-c4ccc5occc5c4)cc3)nc3cnccc32)C1,Potency,[1],inactive
same,Potency,[2],20.9 µM (active)
CC(C)C[C@H](NC(=O)[C@@H](O)[C@H](N)Cc1ccccc1)C(=O)O,Potency,[1],20.9 µM (active)
same,Potency,[3],9.35 µM (active)
same,Potency,[4],16.6 µM (active)
CCc1cncnc1N1CCN(Cc2nc3ccc(C(F)(F)F)cc3[nH]2)CC1,Potency,[2],9.35 µM (active)
same,Potency,[3],11.8 µM (active)
same,Potency,[4],23.5 µM (active)
CCC(C)(C)C(=O)O[C@H]1C[C@@H](C)C=C2C=C[C@H](C)[C@H](CC[C@@H]3C[C@@H](O)CC(=O)O3)[C@H]21,Potency,[3],13.2 µM (active)
NCCCC(N)(C(=O)O)C(F)F (stereo unspecified),Potency,[2],inactive
same,Potency,[3],18.7 µM (active)
same,Potency,[4],inactive
CC1(C)SCCN(S(=O)(=O)c2ccc(OCC#CCO)cc2)[C@@H]1C(=O)NO,Potency,[1],inactive
same,Potency,[2],inactive
same,Potency,[4],inactive
CC[C@@H](C)[C@H](NC(=O)[C@H](CC1CCCCC1)NC(=O)c1ccno1)C(=O)N1CCC2(CCc3ccccc32)CC1,Potency,[2],11.8 µM (active)
CCn1c(-c2nonc2N)nc2cnc(Oc3cccc(NC(=O)c4ccc(OCCN5CCOCC5)cc4)c3)cc21,Potency,[3],11.8 µM (active)
same,Potency,[4],5.26 µM (active)
NC(=O)c1ccc(I)c([N+](=O)[O-])c1,Potency,[2],inactive
same,Potency,[3],inactive
same,Potency,[4],inactive
CNC[C@H](O)c1cccc(O)c1,Potency,[2],inactive
same,Potency,[3],inactive
same,Potency,[4],inactive
O=c1[nH]c(-c2ccc(C(F)(F)F)cc2)nc2c1CSCC2,Potency,[2],inactive
same,Potency,[3],inactive
CC[C@H](Nc1ncnc2nc[nH]c12)c1nc2cccc(F)c2c(=O)n1-c1ccccc1,Potency,[3],18.7 µM (active)
Nc1nc2ccc(OC(F)(F)F)cc2s1,Potency,[2],18.7 µM (active)
same,Potency,[3],inactive
CC(C)(N)C(=O)N[C@H](COCc1ccccc1)C(=O)N1CCC2(CC1)CN(S(C)(=O)=O)c1ccccc12,Potency,[2],inactive
O=C1[C@H](Cc2ccc(O)cc2)N2C(=O)CCN(C(=O)NCc3ccccc3)[C@H]2CN1Cc1cccc2ccccc12,Potency,[3],1.66 µM (active)
NC[C@H](O)c1ccc(O)c(O)c1,Potency,[2],inactive
CCC(=O)N[C@H]1CC[C@H](C(=O)N(C)c2ccc(-c3nc4ccccc4o3)cc2)C1,Potency,[2],inactive
same,Potency,[4],14.8 µM (active)
CCOc1ccn(-c2ccc(F)cc2)c(=O)c1C(=O)Nc1ccc(Oc2ccnc(N)c2Cl)c(F)c1,Potency,[2],inactive
CNC(=O)c1ccc(N2C(=S)N(c3ccc(C#N)c(C(F)(F)F)c3)C(=O)C2(C)C)cc1F,Potency,[1],inactive
same,Potency,[2],inactive
same,Potency,[4],inactive
O=C1CCCC2=C1C(c1[nH]ncc1Cl)N=C(Nc1nc3ccccc3o1)N2 (stereo unspecified),Potency,[2],inactive
C#Cc1cccc(Nc2ncnc3cc(OCCOC)c(OCCOC)cc23)c1,Potency,[2],inactive
NC(N)=NC(=O)c1nc(Cl)c(N)nc1N,Potency,[2],inactive
Cc1cnc(Nc2ccc(OCCN3CCCC3)cc2)nc1Nc1cccc(S(=O)(=O)NC(C)(C)C)c1,Potency,[2],inactive
Nc1cccc(S(=O)(=O)N2CCCN(S(=O)(=O)c3ccc4c(c3)OCCO4)CC2)c1,Potency,[2],inactive
same,Potency,[4],inactive
O=S(=O)(N=Cc1c(O)ccc2ccccc12)c1cccs1,Potency,[2],inactive
C[C@]1(c2nc3c(C(N)=O)cccc3[nH]2)CCCN1,Potency,[2],inactive
NC(=O)c1ccc(-c2nc(-c3ccc4c(c3)OCO4)c(-c3ccccn3)[nH]2)cc1,Potency,[3],inactive
same,Potency,[4],inactive
Cn1c(=O)c(F)c(Nc2ccc(I)cc2F)c2c(=O)n(C[C@@H](O)CO)cnc21,Potency,[1],inactive
same,Potency,[4],inactive
Cc1cccc(-c2nn(C(=S)Nc3ccccc3)cc2-c2ccnc3ccccc23)n1,Potency,[1],inactive
same,Potency,[2],inactive
same,Potency,[4],inactive
Cc1cc([C@@H](C)Nc2ccccc2C(=O)O)c2nc(N3CCOCC3)cc(=O)n2c1,Potency,[2],42.9 µM (active)
Cc1csc(NC(=O)c2sc3nc4c(c(C(F)(F)F)c3c2N)CCC4)n1,Potency,[1],13.2 µM (active)
same,Potency,[2],inactive
same,Potency,[4],26.4 µM (active)
Cc1cc2c(F)c(Oc3ncnn4cc(OC[C@@H](C)O)c(C)c34)ccc2[nH]1,Potency,[2],23.5 µM (active)
CN[C@@H](C)C(=O)N[C@H]1CCCC[C@H]2CC[C@@H](C(=O)N[C@@H](c3ccccc3)c3cn(CCCCc4ccc(CCCCn5cc([C@@H](NC(=O)[C@@H]6CC[C@@H]7CCCC[C@H](NC(=O)[C@H](C)NC)C(=O)N76)c6ccccc6)nn5)cc4)nn3)N2C1=O,Potency,[2],inactive
same,Potency,[3],inactive
c1ccc([C@H]2CN3CCSC3=N2)cc1,Potency,[2],inactive
same,Potency,[3],inactive
C1COC(NC(C2CC2)C2CC2)=N1,Potency,[2],inactive
same,Potency,[3],inactive
same,Potency,[4],inactive
